Among all 410,000 compounds or so, about 7,200 (1.8%) were called active. Not shown: some 7% with an inconclusive outcome. Calls come from the whole dose curve; as a rule, active = well fitted activation curve with a large enough effect; inconclusive = small, poorly fitted or top-dose-only effect, or another doubt; inactive = no such curve, though single readings can be large or run the other way. The full list was thinned out, with actives kept by preference.
assay: qHTS of TDP-43 Inhibitors; conditions: TDP-43 expressing yeast growth rescue, BacTiter-Glo, 24 h; series mostly up to 46.1 µM; note: nearly all actives have a fitted effect of over 50% in size; for Growth rescue (activation): % of control where 0% means no effect
Method in brief: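 Growth rescue of TDP-43-toxic yeast measured as ATP luminescence (BacTiter-Glo). Cells grown to mid-log in raffinose, induced in galactose at OD600=0.02, exposed to compound 24 hr at 30 deg C.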
Potency is the fitted concentration of half-maximal effect.

Potency, inactive:
Cc1ccc(-c2cnc(C3CC3)o2)cc1S(=O)(=O)Nc1cccc(C)c1C
Cc1ccc(OCC(=O)Nc2ccc(OCc3cc(=O)n4c(C)csc4n3)cc2)cc1C
Cc1cc(-c2ccc(C)c(S(=O)(=O)N3c4ccccc4CC3C)c2)on1 (stereo not drawn)
CCOC(=O)c1ccc(NC(=O)Cn2cc(S(=O)(=O)Cc3ccccc3F)c3ccccc32)cc1
CCOC(=O)c1sc(NC(=O)/C=C/c2ccc(C(C)C)cc2)c(C(=O)OCC)c1C
CCCN(CCC)CCCNC(=O)Cn1cc2c(n1)-c1c(oc(C(=O)N3CCCC3)c1C)CC2
CCCC(=O)Nc1ccccc1N1CCN(C(=O)c2ccccc2)CC1
CCn1c2c(c(=O)n3ncc(C(=O)N4CCN(c5ccccc5)CC4)c13)CN(Cc1ccc(OC)cc1)CC2
COc1ccc(Cl)cc1NC(=O)COC(=O)C(CC(C)C)N1C(=O)C2CC=CCC2C1=O (stereo not drawn)
Cc1cc(C)cc(OCC(=O)Nc2c(C(=O)c3ccccc3)oc3ccccc23)c1
O=C(NCc1ccc(Cl)cc1)C1CCN(S(=O)(=O)c2cccs2)CC1
Cc1nnc(N2CCC(C(=O)Nc3ccc(F)cc3)CC2)c2nn(-c3ccc(Cl)cc3)c(C)c12
Cc1ccsc1CN(C(=O)c1oc2ccc(Br)cc2c1C)C1CCS(=O)(=O)C1 (stereo not drawn)
Cc1cc2c(cc1C)C(c1cccc(OC(C)C)c1)CC(=O)N2 (stereo not drawn)
Cc1ccc2c(=O)cc(C(=O)Nc3sc4c(c3C(=O)NCc3cccnc3)CCCC4)oc2c1
Cc1ccc(C)n1-c1nnc(N2CCC(C(=O)NCc3ccccc3Cl)CC2)s1
CSc1ncc(C(=O)NCc2ccccc2Cl)c(C(F)(F)F)n1
CC(=O)N1c2ccccc2CC1C(=O)N1CCN(c2ccc(F)cc2)CC1 (stereo not drawn)
CCOCCc1nn2c(=O)cc(COC(=O)CNC(=O)c3ccc(C(C)(C)C)cc3)nc2s1
O=S(=O)(Cc1ccc(Cl)cc1Cl)c1ccc(Cl)cc1
COc1ccc(Cn2ccn(Cc3cccc(OC)c3)c(=O)c2=O)cc1
N/C(=N\OC(=O)CCn1cccc(C(F)(F)F)c1=O)c1ccc(OC(F)(F)F)cc1
O=C(Nc1ccc2oc(-c3ccc(O)c(Br)c3)nc2c1)c1cc2ccccc2o1
CCOc1ccc(OCC)c(Nc2nc3ccccc3n3nnnc23)c1
Cc1ccc(C(=O)N2CCc3cc(CNC(=O)c4ccc(Br)cc4)ccc32)cc1
O=C(CCNC(=O)c1ccc(Cl)cc1)NC1CCCc2ccccc21 (stereo not drawn)
CCOC(=O)c1ccc(NC(=O)CSc2nc3c([nH]c4ccccc43)c(=O)n2C)cc1
COc1cccc(CNCc2c(C(=O)O)n(Cc3ccc(C)cc3)c3cc(C)ccc23)c1OC
CCc1ccc(NC(=O)c2cc3c(=O)n(Cc4cccnc4)ccc3nc2C)cc1
Cc1ccc(SCC(=O)Nc2ccc3oc(-c4ccccc4C)nc3c2)cc1
Cc1cc(=O)n(CC(=O)Nc2cccc([N+](=O)[O-])c2)c(-n2nc(C)cc2C)n1
Cc1cccc(C(=O)Nc2ccc(-c3nc4ccccc4s3)c(C)c2)c1
Fc1ccc(-n2ncc3c(Nc4ccc(Oc5ccccc5)cc4)ncnc32)cc1
CC(C)Sc1oc(-c2cccs2)nc1S(=O)(=O)c1ccc(Cl)cc1
Cc1nnc(NCc2ccccc2)c2c1nnn2Cc1ccc(F)cc1
CC1CCC2(CC1)N=C(c1ccccc1)C(=O)N2CC(=O)Nc1ccc(F)c(Cl)c1 (stereo not drawn)
Cc1ccc(C)c(N2CCN(C(c3ccccc3)c3nnc(-c4ccccc4)o3)CC2)c1 (stereo not drawn)
COC(=O)c1ccccc1NC(=O)CSc1n[nH]c(-c2ccncc2)n1
CCn1cc2nc(SCc3ccccc3Cl)n(CCc3ccccc3)c(=O)c2n1
CN1CCN(C2(CNC(=O)COc3ccc(C(C)(C)C)cc3)CCCCC2)CC1
COc1ccc(CC(=O)NCCc2sc3nc(-c4ccc(OC)cc4)nn3c2C)cc1
COc1ccccc1CCNC(=O)c1cccn1-c1nnc(N2CCCCC2)s1
CCc1cccc(-n2nnc(-c3nsc(NC(=O)c4ccc(C)cc4)n3)c2C)c1
CCOc1ccc(Nc2c(S(=O)(=O)c3ccccc3)cnc3ccccc23)cc1
O=C(Nc1nc2c(s1)CCCC2)c1ccccc1F
O=C(CSCc1ccc([N+](=O)[O-])cc1)Nc1cccc(C(=O)Nc2ccccc2C(=O)O)c1
Cc1nn(-c2ccc(N3CCCCC3)nn2)c(C)c1CCC(=O)NCc1ccccc1F
CCN(c1ccc(Cl)cc1)S(=O)(=O)c1nnc(NC(=O)c2ccco2)s1

Potency, active:
COC(=O)c1scc(-c2ccccc2)c1S(=O)(=O)Nc1ccccc1 12.6 µM
CC(C)Sc1ncnc2c1cnn2-c1ccccc1 12.6 µM
Cc1oc2cc(Br)c(O)c(Br)c2c1C(=O)c1ccccc1 22.4 µM
CSc1cccc(NC(=O)CSc2ccccc2)c1 14.1 µM
COc1cc(NC(=O)c2cc([N+](=O)[O-])ccc2Br)ccc1NC(=O)c1ccco1 10 µM
Clc1cccc(-c2nc(NCC3CCCO3)c3ccccc3n2)c1 (stereo not drawn) 12.6 µM
CCOc1ccccc1Oc1cn[nH]c1-c1ccc(OC)cc1O 22.4 µM
COc1ccc2oc(C(=O)NCc3ccco3)c(C)c2c1 12.6 µM
COCCNc1nc(-c2ccccc2)nc2c1oc1ccccc12 12.6 µM
CN(CCOc1ccccc1)C(=O)c1cc(-c2ccco2)nc2ccccc12 35.5 µM
CN(C(=O)c1cc2c(=O)n3ccccc3nc2s1)C1CCCCC1 14.1 µM
CCOC(=O)c1cc2c(ccn2C)n1CC(=O)N1CCC(C)CC1 35.5 µM
O=C1NC(c2cc3c(cc2Cl)OCO3)Oc2ccccc21 (stereo not drawn) 22.4 µM

Growth rescue (activation), inactive:
Cn1nnnc1SCCCNCc1ccc(Cl)cc1 7.89% [at 9.22 µM]
O=C(CCSc1ccccc1)N1CCN(c2ccccc2F)CC1 -9.85% [at 9.22 µM]
COc1ccc(S(=O)(=O)NCC(c2ccc(N(C)C)cc2)N2CCc3ccccc32)cc1OC (stereo not drawn) -42.7% [at 9.22 µM]
CSc1cccc(NC(=S)N(C(C)C)C(C)c2ccccn2)c1 (stereo not drawn) -6.51% [at 9.22 µM]
CC(C)(C)c1ccc(C(=O)Nc2ccc3c(c2)CCCN3C(=O)c2cccs2)cc1 18.3% [at 9.22 µM]
COc1cc(C(F)(F)F)c(C(=O)N(C)c2ccc(Cl)cc2)cn1 -13.9% [at 1.82 µM]
COC(=O)c1cnn(-c2ccc(C(=O)Nc3ccc(OC(F)(F)F)cc3)cc2)c1N 12.1% [at 9.22 µM]
